From PubChem
Pol eta inh – blocks human DNA polymerase eta activity. Q9Y253. recombinant Pol eta, fluorescent DNA replication assay. Potency, µM (titrated, usually from 114 µM), inactives show at the highest dose activity change, negative = inhibition, hits mostly inhibitors. 390,000 tested, 1.2% active. AID 588591; further: potency means the concentration at half of the fitted maximal effect; on the % scale 0 is the no-effect control and ±100 the full control effect
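Pol eta at 10 nM preincubated with compounds 15 min at room temperature; reaction started with fluorescent substrate (50 nM final) and read kinetically at 0 and 10 min.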
WRN inhibitor – blocks human WRN helicase | Q14191 | WRN helicase unwinding, fluorescent forked duplex, kinetic | Potency, µM (series often up to 114 µM), for the others: at the highest dose activity change, negative = inhibition, most hits filed as inhibitors | 360,000 tested, 0.46% active; further: potency means the concentration at half of the fitted maximal effect; on the % scale 0 is the no-effect control and ±100 the full control effect; nearly all actives have a fitted effect of over 55% in size
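Kinetic fluorescence helicase assay: unwinding of a quenched forked DNA duplex (100 nM final) with 2 mM ATP final raises red fluorescence (525/598 nm). Compounds sat 15 min at room temperature with 20 nM WRN beforehand.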
PI5P4Ka inh – PI5P4K alpha (human) kinase inhibition. PI5P4Kalpha enzyme, ADP-Glo luminescence, 60 min; active compounds read low. max response, %. 330,000 tested, 1.2% active; active means max response of -50% or lower; inconclusive means between -30% and -50%; inactive means -30% or higher; further: value at the top dose of about 77 µM; on the % scale 0 is the no-effect control and ±100 the full control effect
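ADP-Glo luminescence end-point after a 60 min room-temperature kinase reaction. PI5P4Kalpha and substrate in HEPES pH 7.4 buffer with EGTA, 0.1% CHAPS and 5% DMSO; ATP at 5 microM final.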
POLB inh – inhibitors of human DNA polymerase beta | P06746 | Pol beta primer extension/strand displacement, fluorescence kinetic | Potency, µM (top dose mostly 114 µM), inactives show top-dose activity change, negative = inhibition, actives largely listed as inhibitors | 340,000 tested, 1.3% active; further: potency means the concentration at half of the fitted maximal effect; on the % scale 0 is the no-effect control and ±100 the full control effect
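Pol beta (10 nM) and compounds were preincubated 15 min at room temperature, then 50 nM substrate (final) started primer extension/strand displacement. Reads were taken at 0 and 10 min; concentration-response data were fitted to a four-parameter Hill equation.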
POLK inh – DNA polymerase kappa (human) inhibition; Q9UBT6; purified Pol kappa, fluorescent DNA synthesis assay, 10 min; Potency, µM (doses to about 107 µM), for inactives: at the highest dose activity, negative = inhibition, actives largely listed as inhibitors; 400,000 tested, 0.53% active; AID 588579; further: potency means the concentration at half of the fitted maximal effect; on the % scale 0 is the no-effect control and ±100 the full control effect
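First, compounds were pin-transferred onto 10 nM Pol kappa. After 15 min at room temperature, substrate was added to 50 nM final. Fluorescence was then measured kinetically at 0 and 10 min.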
Pol iota inh – inhibitors of human DNA polymerase iota. Q9UNA4. AID 588590. Potency, µM (titrated, usually from 115 µM), for inactives: at the highest dose activity, negative = inhibition, most hits filed as inhibitors. 390,000 tested, 1% active. Pol iota fluorescent replication assay, 10 min; further: potency means the concentration at half of the fitted maximal effect
Target sequence (Q9UNA4 whole entry, looked up): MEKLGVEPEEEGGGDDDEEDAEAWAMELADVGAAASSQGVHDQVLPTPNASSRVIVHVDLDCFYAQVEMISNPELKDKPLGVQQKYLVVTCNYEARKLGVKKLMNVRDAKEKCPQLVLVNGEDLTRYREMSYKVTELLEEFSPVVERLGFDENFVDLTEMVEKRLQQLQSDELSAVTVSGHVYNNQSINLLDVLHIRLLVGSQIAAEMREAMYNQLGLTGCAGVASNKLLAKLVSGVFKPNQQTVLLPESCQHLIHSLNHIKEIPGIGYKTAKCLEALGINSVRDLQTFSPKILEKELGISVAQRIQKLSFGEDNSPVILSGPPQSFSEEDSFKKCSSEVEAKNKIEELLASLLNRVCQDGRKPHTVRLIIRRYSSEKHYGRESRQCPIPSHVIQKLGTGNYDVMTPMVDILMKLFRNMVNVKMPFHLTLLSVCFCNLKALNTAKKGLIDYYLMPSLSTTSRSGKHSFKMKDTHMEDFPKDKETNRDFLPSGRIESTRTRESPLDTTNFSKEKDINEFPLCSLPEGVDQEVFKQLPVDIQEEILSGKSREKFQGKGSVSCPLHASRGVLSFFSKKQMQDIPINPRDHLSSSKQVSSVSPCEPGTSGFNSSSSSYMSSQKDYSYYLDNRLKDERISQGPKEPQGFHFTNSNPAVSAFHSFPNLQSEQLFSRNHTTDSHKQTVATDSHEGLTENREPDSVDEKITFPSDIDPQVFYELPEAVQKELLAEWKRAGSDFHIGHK
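Fluorescent replication assay read twice, at 0 min and 10 min after adding 50 nM (final) substrate. Enzyme (10 nM) and compounds were first incubated 15 min at room temperature; enzyme-free buffer wells were negative controls.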
The depositor's hits bear a star; ? = inconclusive; . = not tested or not shown; [ ] = another dose, or the depositor's remark. Hits are enriched below; roughly 2.8% of the tested compounds scored in any of these assays. Unless noted, the call rests on the fitted dose curve; in most records, active means well fitted curve in the direction sought with a large enough effect; inconclusive means small, poorly fitted or top-dose-only effect, or another doubt; inactive means no such curve, though single readings can be large; an effect the other way counts as inactive or inconclusive.

SMILES | Pol eta inh | WRN inhibitor | PI5P4Ka inh | POLB inh | POLK inh | Pol iota inh
CCN(CC(=O)NC1CCS(=O)(=O)C1)S(=O)(=O)c1ccc(F)cc1 (stereo unspecified) | ? | -21% | 2 | 16µM* | -22% | -46%
N#Cc1ccsc1NC(=O)CCS(=O)(=O)c1ccccc1 | 8% | 3% | -3 | -19% | -10% | -22%
CCn1c(SC(C)C(=O)Nc2ccc(C)cc2)nnc1-c1ccccc1 (stereo unspecified) | . | . | . | . | 10% | -4%
COc1ccc(C(=O)Nc2ccc(-c3n[nH]c(=S)o3)cc2)cc1 | 4% | -15% | -55* | -15% | -8% | ?
C#CCOCCOCCOCCNc1nc(N2CCN(C(=O)[C@H](CCCCN)n3cc([C@@H](N)C(C)CC)nn3)CC2)nc(N2CCN(C(=O)[C@H](Cc3cc4ccccc4[nH]3)n3cc([C@@H](N)C(C)CC)nn3)CC2)n1 (stereo partly specified) | -17% | ? | -57* | . | -1% | ?
CCc1ccc(OCC(=O)Nc2cc(-c3nc4cc(C)ccc4o3)ccc2C)cc1 | -11% | . | . | 37% | 0% | 7%
C=Cc1c(C)/c2[n-]/c1=C\c1[n-]c(c(CC)c1C)/C=c1\[n-]c3c(c1C)C(=O)C(C(=O)[O-])C=3c1[n-]c(c(C)c1CCC(=O)[O-])\C=2.[Cu].[Na+].[Na+] (stereo unspecified) | . | . | . | . | 0.89µM* | .
COc1cc2c(NC3CCN(C)CC3)nc(N3CCCN(C)CC3)nc2cc1OCCOCCN(C)C | . | . | . | . | -16% | ?
CCOc1cc(C(=O)OCC(=O)NCc2ccco2)cc(OCC)c1OCC | ? | -13%[57.1 µM] | ? | 18µM* | ? | ?
CCOc1ccc2[nH]c(C(=O)N/N=C/c3cc(OC)c(OC)c(OC)c3)cc2c1 | ? | 4% | 4 | 13µM* | -30% | -15%
CC(=O)C1=C(C)N=c2s/c(=C/c3ccc4c(c3)OCO4)c(=O)n2C1c1ccc(N(C)C)cc1 (stereo unspecified) | ? | -4% | -5 | . | -7% | ?
Cc1ccc(CNC(=O)CSc2nc3ccccc3nc2Cc2ccc(C)cc2)cc1 | -21% | . | . | 8% | -1%[60.1 µM] | -8%
Cc1ccc(C)c(-c2cc(C(=O)Nc3nccs3)c3ccccc3n2)c1 | 4% | -9% | . | 24% | -7% | 10%
Cc1[nH]n(-c2ccccc2)c(=O)c1N=Nc1c(O)cc(S(=O)(=O)N(C)C)c2ccccc12 | 89µM* | -4% | -8 | . | -9% | 30%
Nc1ccc(C(=O)OCCc2ccccc2)cc1 | -1% | 0% | 17 | . | -5% | 1%
COc1ccc2c(c1)c(/C=C/c1cc[n+](C)cc1)cn2C | -15% | -36% | -3 | 89µM* | -19% | ?
Cc1ccc(C)c(N2CCN(S(=O)(=O)c3ccc4[nH]c(=O)ccc4c3)CC2)c1 | ? | -5% | -17 | 28µM* | -1% | ?
O=c1[nH]c2cc3c(cc2cc1CN(Cc1cccnc1)Cc1nnnn1Cc1ccco1)OCCO3 | ? | 56µM* | . | 40µM* | 89µM* | 16µM*
O=c1[nH]nc(-c2cc(-c3ccccc3)nc3ccccc23)o1 | -11% | -7% | 4 | . | . | .
CSc1nc(S(C)(=O)=O)nc2[nH]c(=O)[nH]c12 | -18% | -10% | -18 | . | -3% | 1%
COc1cccc(C(=O)Nc2cccc(C(=O)N3CCOCC3)c2)c1 | 10% | 1% | 2 | 5% | -10% | 89µM*
CN1C(=O)N(CC(=O)Nc2sccc2C(N)=O)C(=O)C12CCCCC2 | -2% | -5% | -17 | . | 3% | -26%
Cc1nnc(N2CCC(C(=O)NCc3ccc(F)cc3)CC2)c2nn(-c3ccc(Cl)cc3)c(C)c12 | -28% | . | . | 79µM* | -13% | 27%
CC1=C(C#N)C(=O)N(C2CCS(=O)(=O)C2)C(=O)/C1=C\c1ccc(C)o1 (stereo unspecified) | . | . | . | 13µM* | . | .
O=S(=O)(Nc1ccccc1)c1ccc(-c2cnc(C3CC3)o2)cc1 | -13% | 2% | 5 | 5% | 8% | 79µM*
SMILES | Pol eta inh | WRN inhibitor | PI5P4Ka inh | POLB inh | POLK inh | Pol iota inh
Cc1cc(=O)oc2cc(OCC(=O)c3ccc4c(c3)NC(=O)CO4)ccc12 | ? | ? | 2 | ? | -15% | 3.2µM*
O=c1ccc2ccc(O)c(O)c2o1 | ? | . | . | 14µM* | 9.5µM* | 24µM*
CCC(=O)NC(c1ccc(C)cc1)c1cc([N+](=O)[O-])c2cccnc2c1O (stereo unspecified) | -13% | ? | -19 | -16% | -27% | 23%
CCCc1ccc(OCc2ccc(C(=O)O)o2)c(OC)c1 | ? | -3% | 5 | ? | ? | -19%
CCOC(=O)c1ccc(N(C(=O)c2ccccc2)c2ccccc2)cc1 | . | . | . | . | -15% | ?
Nc1ccccc1Nc1nc2ccccc2[nH]1 | -10% | -27% | 0 | 7% | -6% | 90%
CSCCC(NC(=O)c1ccccc1)C(=O)OCC(=O)NCc1ccco1 (stereo unspecified) | ? | -14% | -3 | . | -21% | 71µM*
O=C(NCCO)Nc1ccc2nc(-c3ccco3)c(-c3ccco3)nc2c1 | . | . | . | 4.5µM* | . | .
O=C(NCc1ccccc1Cl)c1ccc(Nc2nc3ccccc3n3nnnc23)cc1 | -15% | . | . | -1% | 6% | 18%
O=C(NC1CCCCC1)C(c1ccccc1F)n1c(=O)c(-c2ccco2)nc2ccccc21 (stereo unspecified) | . | -5% | -69* | . | . | .
CCOc1cc(/C=C2\SC(=S)N(NS(=O)(=O)c3ccc(C)cc3)C2=O)ccc1O | ? | 50µM* | -59* | . | ? | ?
O=C(CS(=O)CC(=O)Nc1cnc2ccccc2c1)Nc1ccc(Cl)cc1 (stereo unspecified) | ? | -8%[57.1 µM] | 1 | 50µM* | -29% | ?
Cc1ccc(C)c(S(=O)(=O)N2CCN(C(=O)/C=C/c3ccco3)CC2)c1 | 35µM* | -25% | -61* | . | 50µM* | 28µM*
Cc1cc(SCC(=O)NC(=O)NCc2ccco2)nc2ccccc12 | -16% | -7% | . | 0% | -5% | ?
CCc1ccc(N2C(=O)CN(Cc3cccs3)C2=S)cc1 | -6% | -4% | -6 | 26% | -19% | 157%
Cc1ccc2[nH]c(=O)c(CN(CCCO)Cc3nnnn3Cc3ccco3)cc2c1 | . | . | . | . | ? | 79µM*
CS(=O)c1ccccc1O (stereo unspecified) | -7% | -6% | -2 | 4% | -18% | -17%
CCOc1ccc2nc(SCC(=O)NCc3ccc(OC)c(OC)c3)[nH]c2c1 | -19% | 8% | -19 | 33% | -5% | -3%
CCC(C)Oc1ccc(/C=C/c2[nH]c(=O)[nH]c(=O)c2[N+](=O)[O-])cc1OC (stereo unspecified) | -20% | 4% | -58* | 4% | -4% | ?
O=C1c2ccccc2NC(c2cccc(F)c2)N1Cc1ccco1 (stereo unspecified) | -6% | -22% | . | 7.9µM* | -18% | 8%
c1coc(CNc2nc(NCc3ccco3)c3ccccc3n2)c1 | . | . | . | . | -7% | 18%
N#Cc1c(NC(=O)c2ccc([N+](=O)[O-])o2)sc2c1CCC2 | ? | -16% | -3 | 20µM* | ? | ?
CCOC(=O)c1c(S(=O)(=O)N2CCC(C(=O)Nc3ccccc3OC)CC2)c(C)n(CC)c1C | -11% | . | . | -1% | -12%[60.1 µM] | 7%
O=C(Nc1ccc(S(=O)(=O)Nc2nccs2)cc1)c1ccc(N2C(=O)c3ccccc3C2=O)cc1 | ? | -11% | -12 | 22µM* | ? | 71µM*
CN(C)c1ccc(/C=C(\C#N)C(=O)Nc2nc3c(s2)CCN(Cc2ccccc2)C3)cc1 | ? | -26% | . | 10% | -3% | 20µM*
